From PubChem
Rows were chosen to be rich in hits. Some 12% of all compounds tested hit in one or more screens of this group.
G9a inh: inhibitors of human histone lysine methyltransferase G9a. AID 504332. Potency, µM (doses to about 102 µM), without a hit: top-dose activity, negative = inhibition, usual class: inhibitors. G9a H3K9 monomethylation, AlphaScreen, 2 h. 350,000 compounds, 8.8% hits. Q96KQ7; further: on the % scale 0 is the no-effect control and ±100 the full control effect; nearly all actives have a fitted effect of over 75% in size
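Quantitative HTS format: methyltransferase activity on a biotin-tagged H3K9 peptide is measured by AlphaScreen, using a rabbit anti-monomethyl-H3K9 antibody with streptavidin donor and anti-IgG acceptor beads. Final levels are 20 nM enzyme, 500 nM peptide, 20 uM SAM; 2 h RT.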
JMJD2A Tudor: JMJD2A Tudor domain (human) inhibition; Potency, µM (series often up to 114 µM), for the others: at the highest dose activity change, negative = inhibition, actives largely listed as inhibitors; 390,000 compounds, 4.4% hits; AlphaScreen JMJD2A-Tudor / H3K4me3 peptide binding; O75164; further: on the % scale 0 is the no-effect control and ±100 the full control effect; nearly all actives have a fitted effect of over 50% in size
Sfp PPTase inh: Sfp phosphopantetheinyl transferase inhibition; Potency, µM, for the others: largest response in the series, negative = inhibition, usual class: inhibitors; 310,000 compounds, 3.5% hits; Q9F4F7; Biochemical Sfp PPTase activity, qHTS;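 further: the enzyme is Sfp with the accession as filed and its product quenches rhodamine fluorescence; 0% = enzyme reaction without inhibitor and -100% = no enzyme wells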
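Compounds were incubated with enzyme (final 15 nM) for 15 min at room temperature before substrate addition started the reaction. Fluorescence at 525 nm excitation, 598 nm emission was recorded immediately and after 30 minutes.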
HP1b binding inh: HP1-beta chromodomain-methylated histone interaction inhibition; AlphaScreen HP1-beta / biotin-H3K9me3 peptide binding; Potency, µM (highest dose often 114 µM), for the others: at the highest dose activity change, negative = inhibition, actives largely listed as inhibitors; 390,000 compounds, 0.56% hits; P83916; further: nearly all actives have a fitted effect of over 70% in size
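AlphaScreen: HP1-beta (50 nM) preformed 30 min with biotin-H3(1-18)K9me3 peptide (50 nM) in PBS pH 7.4, 0.01% Tween-20. Compound added for 30 min at RT, then streptavidin donor/nickel chelate acceptor beads (10 ug/mL) for 30 min.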
BAZ2B block: inhibitors of human BAZ2B bromodomain; Q9UIF8; AlphaScreen BAZ2B-H3K14Ac peptide displacement; Potency, µM (top dose mostly 114 µM), without a hit: at the top dose activity change, negative = inhibition, actives largely listed as inhibitors; 360,000 compounds, 4.4% hits; AID 504333; further: on the % scale 0 is the no-effect control and ±100 the full control effect; nearly all actives have a fitted effect of over 60% in size
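AlphaScreen displacement of biotin-H3(5-23)K14Ac peptide (50 nM final) from BAZ2B (50 nM final) in PBS pH 7.4, 0.01% Tween-20; complex preformed 30 min RT, then compounds (top 110 uM) 30 min RT, beads 20 min dark.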
* hit, by the source's call; ? = inconclusive; . = no result given; ! = not confirmed by another sample; [ ] = another dose, or the depositor's remark. The call rests on the fitted dose curve; in most records, active means well fitted curve in the direction sought with a large enough effect; inconclusive means small, poorly fitted or top-dose-only effect, or another doubt; inactive means no such curve, though single readings can be large; an effect the other way counts as inactive or inconclusive. Potency means the concentration at half of the fitted maximal effect.

SMILES | G9a inh | JMJD2A Tudor | Sfp PPTase inh | HP1b binding inh | BAZ2B block
COc1cccc(OC)c1C(=O)Nc1sc2c(c1C#N)CCC2 | . | -20.7% | 39.8µM* | 28.3% | 55.4%
Cc1ccc2c(c1)c1c(c(=O)n(Cc3ccccc3)c(=O)n1CC(=O)Nc1ccccc1F)n2C | -8.2%[59 µM] | -15.2% | . | -4.1% | -3.9%
CCC1=Nc2cc(C(=O)NCCCN3CCN(C)CC3)ccc2Sc2ccccc21 | ? | -20.8% | -7.5% | 6.3% | -22.5%
Cc1ccc(Cn2c(C(C)Nc3nc(-c4ccc(Cl)cc4)cs3)nc3cc(C(=O)NCCCO)ccc32)cc1 (configuration not stated) | . | 79.4µM* | . | 5.9% | .
CCOc1ccc(C2CC(=O)n3nc(-c4ccc(C)cc4)nc3S2)cc1OC (configuration not stated) | -22.8%[59 µM] | 1.0% | . | 51.0% | -0.5%
COCCCNC(=O)Cn1nc(N2CCN(c3ccccc3)CC2)ccc1=O | 4.8%[59 µM] | -13.0% | . | 51.6% | 7.7%
O=C(Nc1ccccc1F)C1CCCN(S(=O)(=O)c2ccccc2)C1 (configuration not stated) | 5.5% | 12.6µM* | -4.7% | -5.3% | -3.0%
O=C(O)CSc1nnnn1C1CCCCC1 | 14.8%[0.501 µM] | 28.2µM* | 9.4% | 4.7% | 5.3%
O=C(O)c1cccc(S(=O)(=O)N2CCOCC2)c1 | 8.1%[59 µM] | -30.6% | 20.1% | 19.8% | -26.1%
O=C(COc1ccc(Cl)cc1)Nc1nnc(S(=O)(=O)N2CCCCCC2)s1 | 3.16µM*! | 10µM*! | 22.2% | ? | 1.78µM*!
CC(=O)N1c2c(cc(Br)cc2S(=O)(=O)Nc2ccc(OC(F)(F)F)cc2)CC1C (configuration not stated) | -26.7%[59 µM] | -16.7% | . | 22.5% | -12.7%
COc1ccc(NC(=O)C(C)n2nc(C)c3c(C)n(-c4ccccc4)nc3c2=O)cc1Cl (configuration not stated) | ? | -1.0% | . | 24.3% | -13.9%
COc1ccc(CN(CCCN)c2ccc(Br)cn2)cc1 | . | -25.2% | . | -1.3% | .
CC1(C)NC(=O)N(CC(=O)OCC(=O)NC(=O)c2ccccc2)C1=O | 39.8µM* | -7.6% | . | 17.8% | 10.0%
N#Cc1nc(Cc2ccccc2)oc1NCCN1CCOCC1 | ? | -12.8% | 12.9% | 12.3% | -4.9%
CC(=O)c1ccc(N2CCN(c3ncnc4c3cnn4-c3cc(Cl)ccc3C)CC2)cc1 | 6.2%[59 µM] | -15.3% | . | 15.9% | 1.3%
NC(=O)C1CCCN1Cc1ccc2c(c1)OCO2 (configuration not stated) | . | 1.4% | . | 19.8% | .
CCOC(=O)N1CCC(N2C(=O)c3ccccc3C2Nc2ccc(S(=O)(=O)N3CCCCC3)cc2)CC1 (configuration not stated) | 39.8µM* | . | -11.7% | . | -5.9%
CC(=O)Nc1ccc(SCC(=O)c2ccc(Br)s2)cc1 | 22.4µM* | ? | 50.1µM* | ? | 50.1µM*
Cc1ccc(NC(=O)C(OC(=O)c2cc(C)oc2C)c2ccccc2)cc1 (configuration not stated) | 79.4µM* | -9.3% | 10.7% | 17.2% | -4.8%
O=[N+]([O-])c1ccc(O)c(-c2nc(-c3ccccc3)c(-c3cccs3)[nH]2)c1 | 34.6%[0.501 µM] | 44.7µM* | 6.8% | ? | 35.5µM*
COc1cc2c(cc1OC)C(Nn1cnnc1)=NC1(CCCC1)C2 | 17.8% | -2.1% | 14.3% | 7.2% | -3.5%
Cc1nnc(N/N=C/c2c[nH]c3ccccc23)[nH]c1=O | . | -24.6% | -3.8% | 38.5% | ?
COc1cc(C(=O)NNC(=S)NC(=O)/C=C/c2ccccc2)cc(OC)c1OC | 31.6µM* | -12.4% | 13.9% | -1.5% | -1.8%
CN(C)c1ccc(NC(=O)C2CCCN(S(=O)(=O)c3ccccc3)C2)cc1 (configuration not stated) | 8.91µM* | -22.6%[57.1 µM] | -2.3% | 12.2% | ?
C[C@@H](Cc1cccc(C(F)(F)F)c1)NCCOC(=O)c1ccccc1 | 21.7%[21.5 µM] | . | 6.7% | . | .
